Values joined by “and” are separate entries in the source; they are usually repeats but may differ in a detail not shown here. Identical values can stand only once. In all, about 5,500 compounds went through this assay and about 2,000 (36%) were called active. About 18% were inconclusive and are not listed. No stated cut-off is given here; in the data, active means normalized growth mostly below about 0.91 (no sharp cut-off); inconclusive means no clear call, values can overlap the other calls; inactive means mostly above about 0.92. The list shows a part of the results.
Experiment: chemical genetic growth profiling, strain panel (AID 1159580);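 further: tested at 20 µM; growth read once vehicle control cultures reached saturation at 30 °C; 1 = growth at the plate median or of vehicle wells; lower values mean less growth of the strain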
Details: growth OD

Measured: normalized growth

Nc1ccc(C(=O)O)c(O)c1
inactive: S. cerevisiae deletion strains, locus YKL009W, strain mrt4, active compounds read low 1 | S. cerevisiae deletion strains, locus YKL068W, active compounds read low 0.999 | S. cerevisiae deletion strains, locus YKL085W, strain MDH1 (second series), active compounds read low 0.995 | S. cerevisiae deletion strains, locus YKL085W, strain MDH1, active compounds read low 0.995 | S. cerevisiae deletion strains, locus YKL160W, strain elf1, active compounds read low 0.947 | S. cerevisiae deletion strains, locus YKL190W, strain CNB1, active compounds read low 1.01 | S. cerevisiae deletion strains, locus YKR001C, strain vps1, active compounds read low 0.992 | S. cerevisiae deletion strains, locus YKR026C, strain gcn3, active compounds read low 0.994 | S. cerevisiae deletion strains, locus YKR091W, strain srl3, active compounds read low 0.989 | S. cerevisiae deletion strains, locus YLL001W, strain dnm1, active compounds read low 0.924 | S. cerevisiae deletion strains, locus YLL026W, active compounds read low 1 | S. cerevisiae deletion strains, locus YLL041C, strain sdh2, active compounds read low 0.992 | S. cerevisiae deletion strains, locus YLR027C, strain aat2, active compounds read low 1 | S. cerevisiae deletion strains, locus YLR039C, strain RIC1, active compounds read low 1.02 | S. cerevisiae deletion strains, locus YLR058C, strain SHM2, active compounds read low 1.01 | S. cerevisiae deletion strains, locus YLR102C, strain apc9, active compounds read low 0.998 | S. cerevisiae deletion strains, locus YLR113W, strain HOG1, active compounds read low 1.03 and 1.02 | S. cerevisiae deletion strains, locus YLR221C, strain rsa3, active compounds read low 0.968 | S. cerevisiae deletion strains, locus YLR258W, strain gsy2, active compounds read low 1.01 | S. cerevisiae deletion strains, locus YLR262C, strain YPT6 (second series), active compounds read low 0.961 | S. cerevisiae deletion strains, locus YLR262C, strain YPT6, active compounds read low 1.06 | S. cerevisiae deletion strains, locus YLR268W, strain sec22, active compounds read low 0.99 | S. cerevisiae deletion strains, locus YLR320W, strain mms22, active compounds read low 0.954 | S. cerevisiae deletion strains, locus YLR330W, strain CHS5, active compounds read low 1.01 | S. cerevisiae deletion strains, locus YLR342W, strain FKS1 (second series), active compounds read low 1.04 | S. cerevisiae deletion strains, locus YLR342W, strain FKS1, active compounds read low 0.997 | S. cerevisiae deletion strains, locus YLR357W, strain rsc2, active compounds read low 0.955 | S. cerevisiae deletion strains, locus YLR370C, strain arc18, active compounds read low 0.995 | S. cerevisiae deletion strains, locus YLR371W, strain rom2, active compounds read low 0.997 | S. cerevisiae deletion strains, locus YLR384C, strain iki3, active compounds read low 0.994 | S. cerevisiae deletion strains, locus YLR418C, strain cdc73, active compounds read low 0.996 | S. cerevisiae deletion strains, locus YML016C, strain PPZ1, active compounds read low 1.01 | S. cerevisiae deletion strains, locus YML032C, strain rad52, active compounds read low 1 | S. cerevisiae deletion strains, locus YML120C, strain ndi1, active compounds read low 0.978 | S. cerevisiae deletion strains, locus YML124C, strain tub3, active compounds read low 0.996 | S. cerevisiae deletion strains, locus YMR058W, strain fet3, active compounds read low 0.995 | S. cerevisiae deletion strains, locus YMR078C, strain ctf18, active compounds read low 1 | S. cerevisiae deletion strains, locus YMR125W, strain sto1, active compounds read low 0.945 | S. cerevisiae deletion strains, locus YMR129W, active compounds read low 0.999 | S. cerevisiae deletion strains, locus YMR205C, strain PFK2, active compounds read low 0.939 | S. cerevisiae deletion strains, locus YMR223W, strain ubp8, active compounds read low 1 | S. cerevisiae deletion strains, locus YMR231W, strain pep5, active compounds read low 0.985 | S. cerevisiae deletion strains, locus YMR263W, strain SAP30, active compounds read low 1 | S. cerevisiae deletion strains, locus YMR307W, strain GAS1, active compounds read low 0.991 | S. cerevisiae deletion strains, locus YNL067W, strain RPL9B, active compounds read low 1.01 | S. cerevisiae deletion strains, locus YNL071W, strain lat1, active compounds read low 0.986 | S. cerevisiae deletion strains, locus YNL153C, strain GIM3, active compounds read low 0.998 | S. cerevisiae deletion strains, locus YNL183C, strain NPR1, active compounds read low 0.959 and 0.981 | S. cerevisiae deletion strains, locus YNL209W, strain ssb2, active compounds read low 0.997 | S. cerevisiae deletion strains, locus YNL233W, strain BNI4, active compounds read low 0.998 | S. cerevisiae deletion strains, locus YNL248C, strain rpa49, active compounds read low 0.967 | S. cerevisiae deletion strains, locus YNL250W, strain rad50, active compounds read low 1 | S. cerevisiae deletion strains, locus YNL271C, strain bni1, active compounds read low 0.985 | S. cerevisiae deletion strains, locus YNL298W, strain CLA4, active compounds read low 0.989 | S. cerevisiae deletion strains, locus YNL307C, strain MCK1, active compounds read low 1 | S. cerevisiae deletion strains, locus YNL322C, strain KRE1 (second series), active compounds read low 0.977 | S. cerevisiae deletion strains, locus YNL322C, strain KRE1, active compounds read low 1.01 | S. cerevisiae deletion strains, locus YNR049C, strain mso1, active compounds read low 0.994 | S. cerevisiae deletion strains, locus YNR052C, strain pop2, active compounds read low 0.998 | S. cerevisiae deletion strains, locus YOL006C, strain TOP1, active compounds read low 1.04 | S. cerevisiae deletion strains, locus YOL012C, strain htz1 0.886 | S. cerevisiae deletion strains, locus YOL147C, strain pex11, active compounds read low 0.999 | S. cerevisiae deletion strains, locus YOR001W, strain rrp6, active compounds read low 1.04 | S. cerevisiae deletion strains, locus YOR061W, strain CKA2, active compounds read low 1.01 | S. cerevisiae deletion strains, locus YOR069W, strain VPS5, active compounds read low 1.01 | S. cerevisiae deletion strains, locus YOR070C, strain gyp1, active compounds read low 0.995 | S. cerevisiae deletion strains, locus YOR080W, strain dia2, active compounds read low 1 | S. cerevisiae deletion strains, locus YOR083W, strain WHI5, active compounds read low 0.945 | S. cerevisiae deletion strains, locus YOR106W, strain vam3, active compounds read low 0.999 | S. cerevisiae deletion strains, locus YOR136W, strain idh2, active compounds read low 0.992 | S. cerevisiae deletion strains, locus YOR144C, strain elg1, active compounds read low 0.996 | S. cerevisiae deletion strains, locus YOR184W, strain ser1, active compounds read low 0.997 | S. cerevisiae deletion strains, locus YOR231W, strain MKK1, active compounds read low 1.01 and 1.04 | S. cerevisiae deletion strains, locus YOR265W, strain rbl2, active compounds read low 0.997 | S. cerevisiae deletion strains, locus YOR270C, strain vph1, active compounds read low 0.987 | S. cerevisiae deletion strains, locus YOR290C, strain snf2, active compounds read low 0.963 | S. cerevisiae deletion strains, locus YOR316C, strain cot1, active compounds read low 0.997 | S. cerevisiae deletion strains, locus YPL051W, strain arl3, active compounds read low 0.979 | S. cerevisiae deletion strains, locus YPL055C, strain LGE1, active compounds read low 1.01 | S. cerevisiae deletion strains, locus YPL078C, strain atp4, active compounds read low 0.946 | S. cerevisiae deletion strains, locus YPL106C, strain sse1, active compounds read low 0.968 | S. cerevisiae deletion strains, locus YPL240C, strain hsp82, active compounds read low 0.991 | S. cerevisiae deletion strains, locus YPL241C, strain CIN2, active compounds read low 1.01 | S. cerevisiae deletion strains, locus YPL256C, strain CLN2, active compounds read low 1.03 and 1.04 | S. cerevisiae deletion strains, locus YPR119W, strain clb2, active compounds read low 0.998 | S. cerevisiae deletion strains, locus YPR141C, strain kar3, active compounds read low 0.999 | S. cerevisiae deletion strains, locus YPR163C, strain tif3, active compounds read low 0.99 | S. cerevisiae deletion strains, locus YPR167C, strain met16, active compounds read low 1.01 | S. cerevisiae deletion strains, strain wtn01, active compounds read low 0.984 | S. cerevisiae strains, strain wild type, active compounds read low 1.01

From PubChem BioAssay AID1159580 (chemical genetic matrix, 2015)
